We go through 13 molecules from PubChem BioAssay (NCATS).

Assay [1] can be described thus: Cell Viability - N2a (AID 540).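 Further: cells exposed to compound for 40 h at 37 °C; plate controls were DMSO alone for no effect and tamoxifen control for full effect; nearly all actives have a fitted effect of over 45% in size.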 The note with it: N2a mouse neuroblastoma cell viability; activity change, negative = cytotoxicity: at 92.2 µM (top of the series). An outline of the steps: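 Cytotoxicity was scored as loss of cellular ATP in N2a cells, a mouse neuroblastoma line. Compounds are applied in a qHTS concentration series for 40 hr at 37 °C.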
Assay [2] is described as follows: Cell Viability - H-4-II-E (AID 543).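 Further: cells exposed to compound for 40 hours; nearly all actives have a fitted effect of over 35% in size.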 Further: potency means the concentration at half of the fitted maximal effect. A digest of the protocol:
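Cells seeded at 1500 per well and rested 5 hr; compounds added; 40 hr incubation at 37 °C; CellTiter-Glo added, 20 min at room temperature; luminescence read. Hill-equation fits gave AC50.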

The nature of assay [3]: Cell Viability - SH-SY5Y (AID 544).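 Further: cells exposed to compound for 40 hours; nearly all actives have a fitted effect of over 55% in size.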 Further: potency means the concentration at half of the fitted maximal effect.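 On viability change, negative = cytotoxic: 0% = DMSO alone and -100% = 100 µM tamoxifen.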 The note with it: SH-SY5Y neuroblastoma cell viability; viability change, negative = cytotoxic: at 92.2 µM (top of the series). An outline of the steps: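 Cells were plated at 1500 per well and allowed 5 hr at 37 °C. Compounds were added across a concentration range and incubated 40 hr at 37 °C. CellTiter-Glo was added for 20 min at room temperature before luminescence reading.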

Assay [4] can be described thus: MultiTox-Fluor Cytotoxicity Assay - LYMP1-002 - Dead Cells (AID 960). Further: nearly all actives have a fitted effect of over 60% in size. Further: potency means the concentration at half of the fitted maximal effect. An outline of the steps:
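Cells were plated, rested 5 hr, then treated with compound dilution series for 16 hr at 37 C. After adding substrate reagent and 60 min at room temperature, dead-cell protease fluorescence gave concentration-response curves fitted by the Hill equation.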

Assay [5] in a line: Cell Viability - LYMP2-004 (AID 966).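 Further: plate controls were DMSO only for no effect and tetraoctylammonium bromide control for full effect; nearly all actives have a fitted effect of over 65% in size.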 A digest of the protocol: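 qHTS cytotoxicity: human lymphoblastoid line, 24 hr compound treatment, 37 C, complete medium. Viability read as cellular ATP via luciferase luminescence; tetraoctylammonium bromide served as positive control.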
Assay [6] in a line: Cell Viability - LYMP2-005 (AID 967).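 Further: plate controls were DMSO only for no effect and 92 µM tetraoctylammonium bromide control for full effect.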 An outline of the steps:
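Steps: seed 2500 LYMP2-005 cells/well, incubate 5 h at 37 C, add compound, incubate 24 h at 37 C, add CellTiter-Glo, wait 30 min at RT, read luminescence. Concentration-response data fitted to Hill equation for AC50.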

A short description of assay [7]: Cell Viability - LYMP2-009 (AID 968).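 Further: 0% = DMSO alone and the full-kill end = tetraoctylammonium bromide at 92 µM; nearly all actives have a fitted effect of over 55% in size.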
Assay [8] is described as follows: Cell Viability - LYMP2-006 (AID 978).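 Further: cells exposed to compound for 24 hours; on the % scale 0 is the no-effect control and ±100 the full control effect; nearly all actives have a fitted effect of over 60% in size.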 An outline of the steps: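 qHTS, 1536-well; 2500 cells/well, 5 hr 37 C; cpd 24 hr 37 C; CellTiter-Glo 30 min RT; luminescence. Tetraoctylammonium bromide pos. ctrl. AC50 via Hill eqn.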
Assay [9] is described as follows: qHTS assay for small molecule disruptors of the mitochondrial membrane potential - 1 hr assay (AID 651754; calls by dose curve; further: nearly all actives have a fitted effect of over 35% in size; further: potency means the concentration at half of the fitted maximal effect). An outline of the steps:
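Loss of mitochondrial potential shifts the cationic dye from red mitochondrial aggregates to green cytoplasmic monomers. Cells (HepG2) are treated with compound for 1 hr before a 30 min dye incubation at 37C.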

Assay [10] is described as follows: qHTS assay for small molecule disruptors of the mitochondrial membrane potential - 5 hr assay (AID 651755; calls by dose curve; further: nearly all actives have a fitted effect of over 40% in size; further: potency means the concentration at half of the fitted maximal effect). A digest of the protocol: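 Membrane-potential dye readout: red aggregate (540 ex/590 em) versus green monomer (490 ex/535 em) fluorescence after 30 min dye loading, following 5 hr compound exposure at 37C of overnight-plated HepG2 cells.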
Assay [11] can be described thus: qHTS assay for small molecule agonists of the antioxidant response element (ARE) signaling pathway measured by Nrf2-dependant transcriptional activity (AID 720636; active means well fitted curve in the direction sought with a large enough effect in the repeat runs; an effect the other way counts as inactive or inconclusive; further: potency means the concentration at half of the fitted maximal effect). A digest of the protocol:
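Quantitative HTS format in HepG2 cells stably expressing an ARE-luciferase reporter; 16 hr compound treatment at 37 C, luciferase signal detected with ONE-Glo.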
(In qHTS, concentration-response curves come from the screen itself.)

The nature of assay [12]: Cell Viability - LYMP2-015 (AID 971).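 Further: 0% = DMSO only and full effect = 92 µM tetraoctylammonium bromide; nearly all actives have a fitted effect of over 55% in size.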 An outline of the steps:
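Cells are seeded at 2500 per well and incubated 5 hr at 37 C. Compounds are added across a concentration series for 24 hr at 37 C. CellTiter-Glo is added, and luminescence is read after 30 min at room temperature.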

Assay [13] is described as follows: Cell Viability - LYMP2-017 (AID 972).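 Further: cells exposed to compound for 24 hours at 37 °C; on the % scale 0 is the no-effect control and ±100 the full control effect; nearly all actives have a fitted effect of over 55% in size.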 A digest of the protocol: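 Cytotoxicity is scored as a concentration-dependent drop in cellular ATP in a human lymphoblastoid line after 24 hr treatment at 37 C. Values are AC50s from Hill-equation modelling.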
Assay [14] in a line: Cell Viability - LYMP2-010 (AID 981). An outline of the steps: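 Steps: seed 2500 LYMP2-010 cells per well; incubate 5 hr at 37 C; add compound; incubate 24 hr at 37 C; add CellTiter-Glo, wait 30 min at room temperature; read luminescence. Concentration-response fitted to Hill equation for AC50.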
Assay [15] in a line: qHTS assay for small molecule agonists of retinoid X receptor alpha signaling (AID 588544; calls by dose curve). The following applies: HEK293T RXRa-UAS-bla, beta-lactamase reporter, 18 h; 530 nm emission.
The target of assay [16] is Retinoic acid receptor RXR-alpha (Homo sapiens) (UniProt P19793). The assay is described as above.
In assay [17] the target is Nuclear receptor subfamily 1 group I member 2 (Rattus norvegicus) (UniProt Q9R1A7). The assay can be described thus: qHTS assay for small molecule activators of the rat pregnane X receptor (rPXR) signaling pathway (AID 651751; call rule not given here; further: 0% is about no effect). The following applies: rPXR reporter cells, luciferase (One-Glo), 24 h.
Assay [18] deals with Thyroid hormone receptor beta (Homo sapiens) (UniProt P10828). The assay can be described thus: qHTS assay for small molecule agonists of thyroid hormone receptor beta signaling (AID 588545; calls by dose curve;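 further: 0% = DMSO only and 100% = 10 nM T3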). A digest of the protocol: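 Beta-lactamase reporter activity under TR response element control is measured in HEK 293 cells after 18 hrs compound exposure. Signal is ratiometric CCF4 fluorescence, 460/530 nm.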

Assay [19] is described as follows: Cell Viability - Hek293 (AID 427;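 active means compounds whose dose-response curve shows a full or clear partial loss of cell viability, called from curve shape rather than a numeric limit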;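 further: potency means the concentration at half of the fitted maximal effect; cells exposed to compound for 40 hours at 37 °C before reading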). The note with it: qHTS. A digest of the protocol: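 Luminescent ATP read-out (CellTiter-Glo, 20 min RT) after 40 hr compound exposure at 37 °C in complete medium. Signal normalized to DMSO (basal) and 100 uM tamoxifen (100% inhibition); concentration-response fitted with the standard Hill equation to give AC50.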
The nature of assay [20]: Cell Viability - Renal Proximal Tubule (AID 545).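 Further: cells exposed to compound for 40 hours; 0% = DMSO only and -100% = 100 µM tamoxifen; nearly all actives have a fitted effect of over 40% in size.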 The note with it: renal proximal tubule cells viability, primary cells of rat origin; activity change, negative = cytotoxicity: at 91.7 µM (top of the series). A digest of the protocol: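 Rat kidney proximal tubule cells, freshly isolated; 1000 cells/well, 5 hr settle, compound 40 hr 37 °C. CellTiter-Glo 20 min RT, luminescence read. AC50 by standard Hill fit.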

Where “and” joins values, the source holds several entries; their conditions need not be identical. Equal values may be shown once. Records with an inconclusive call do not appear. Calls of active or inactive are those of the source. Unless noted, the call rests on the fitted dose curve; in most records, active means well fitted curve in the direction sought with a large enough effect; inconclusive means small, poorly fitted or top-dose-only effect, or another doubt; inactive means no such curve, though single readings can be large; an effect the other way counts as inactive or inconclusive.

Retinoic acid receptor RXR-alpha (Homo sapiens), sequence (P19793 whole entry, looked up): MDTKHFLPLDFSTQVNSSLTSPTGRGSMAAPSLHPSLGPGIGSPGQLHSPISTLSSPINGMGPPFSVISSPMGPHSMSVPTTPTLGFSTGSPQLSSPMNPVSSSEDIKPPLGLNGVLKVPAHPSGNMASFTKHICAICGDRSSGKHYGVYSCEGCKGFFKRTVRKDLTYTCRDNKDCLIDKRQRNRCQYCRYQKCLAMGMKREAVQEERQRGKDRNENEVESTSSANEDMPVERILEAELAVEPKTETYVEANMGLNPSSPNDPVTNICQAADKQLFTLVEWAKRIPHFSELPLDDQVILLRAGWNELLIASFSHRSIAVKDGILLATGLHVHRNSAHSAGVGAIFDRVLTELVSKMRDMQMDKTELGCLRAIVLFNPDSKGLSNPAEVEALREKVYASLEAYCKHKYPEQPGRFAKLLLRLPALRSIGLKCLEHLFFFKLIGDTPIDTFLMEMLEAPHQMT
Nuclear receptor subfamily 1 group I member 2 (Rattus norvegicus), sequence (Q9R1A7 whole entry, looked up): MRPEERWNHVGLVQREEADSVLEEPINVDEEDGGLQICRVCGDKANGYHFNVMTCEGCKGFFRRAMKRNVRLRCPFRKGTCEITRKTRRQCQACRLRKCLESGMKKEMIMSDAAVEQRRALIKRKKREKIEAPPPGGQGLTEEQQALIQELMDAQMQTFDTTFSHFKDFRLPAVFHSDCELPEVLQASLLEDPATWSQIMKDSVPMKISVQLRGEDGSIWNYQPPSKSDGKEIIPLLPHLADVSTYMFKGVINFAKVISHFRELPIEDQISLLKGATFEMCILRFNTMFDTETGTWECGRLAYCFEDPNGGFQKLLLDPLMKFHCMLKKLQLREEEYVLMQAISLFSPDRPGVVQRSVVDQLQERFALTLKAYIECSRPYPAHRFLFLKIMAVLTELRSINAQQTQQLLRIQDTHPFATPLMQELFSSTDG
Thyroid hormone receptor beta (Homo sapiens), sequence (P10828 whole entry, looked up): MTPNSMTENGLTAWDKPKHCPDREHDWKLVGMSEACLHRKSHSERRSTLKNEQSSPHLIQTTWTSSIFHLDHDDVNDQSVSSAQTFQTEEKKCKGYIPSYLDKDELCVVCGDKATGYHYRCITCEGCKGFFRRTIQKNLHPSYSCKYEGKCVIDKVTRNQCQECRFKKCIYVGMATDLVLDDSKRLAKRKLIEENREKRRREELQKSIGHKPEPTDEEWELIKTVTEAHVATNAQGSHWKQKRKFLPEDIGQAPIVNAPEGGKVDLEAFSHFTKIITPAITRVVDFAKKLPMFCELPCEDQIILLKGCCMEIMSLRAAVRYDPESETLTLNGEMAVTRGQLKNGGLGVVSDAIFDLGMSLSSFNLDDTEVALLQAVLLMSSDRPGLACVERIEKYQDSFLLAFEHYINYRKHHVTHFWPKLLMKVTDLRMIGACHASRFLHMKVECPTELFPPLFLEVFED

Take `Cc1c2ccccc2c(C)c2c1ccc1ccccc12`: the activity change, negative = cytotoxicity in [1] is -25% (inactive). The Potency entry in assay [2], in assay [5], in assay [6], in assay [7], in [8] and in assay [11] was “inactive” in each case. Besides, the Potency was 7.94 µM (active) in assay [3], 25.1 µM (active) in assay [4], 37.6 µM (active) in [9] and 33.5 µM (active) in assay [10].
As for `CCCCCCCC/C=C\CCCCCCCC(=O)N(CCO)CCO`, the activity change, negative = cytotoxicity in assay [1] is -111% (active). In addition, the Potency in assay [2] was 39.8 µM (active); in assay [4], 31.6 µM (active). Moreover, in assay [3], the viability change, negative = cytotoxic was -99.3% (active). For the same molecule, the Potency entry in assay [5], in assay [6], in assay [7], in [12], in assay [13] and in assay [8] was “inactive” in each case. Moreover, the Potency entry in [14], in assay [16], in assay [9], in assay [10] and in [11] was “inactive” each time. Also, the results for the max response in assay [15] and in assay [17] were 13.2% and 3.59% (inactive), respectively.
As to `Nc1ccc(N)c(Cl)c1`, in assay [1], the activity change, negative = cytotoxicity is 3.89% (inactive). Moreover, the Potency entry in assay [2], in [4], in assay [5], in [6], in [13] and in [8] was “inactive” throughout. The Potency result in assay [16] and in assay [18] was “inactive” each time. Besides, the viability change, negative = cytotoxic in [3] was -99% (active). Also, the max response in assay [15] is 15.5%; in assay [17], -1.32% (inactive). Further, the Potency in [9] is 7.5 µM (active); in [10], 10.6 µM (active).
Turning to `c1ccc2ncccc2c1`, in assay [19], the Potency is > 92 µM (inactive). Besides, the activity change, negative = cytotoxicity in [1] was -5.79% (inactive). For the same molecule, the Potency entry in assay [2], in [3], in assay [20], in assay [4], in assay [5] and in assay [6] was “inactive” each time. The Potency result in [7], in [12], in assay [13], in assay [8], in assay [14] and in assay [16] was “inactive” throughout. Further, the Potency result in assay [18], in assay [9], in [10] and in assay [11] was “inactive” throughout. For the same molecule, the max response is 5.03% in [15] and 5.68% (inactive) in assay [17].
For `CN(C)c1ccc(Cc2ccc(N(C)C)cc2)cc1`, the Potency in [19] was > 92 µM (inactive). Also, the activity change, negative = cytotoxicity in [1] is -41% (inactive). The Potency entry in [3], in [20], in [4], in [5], in [6] and in [7] was “inactive” each time. For the same molecule, the Potency entry in [12], in [13], in assay [8], in assay [14], in [18] and in assay [11] was “inactive” throughout. Besides, the max response in [17] was 1.5% (inactive) and 4.81% (inactive).
For the molecule `COc1ccc([N+](=O)[O-])cc1N`, the Potency in assay [19] was > 92 µM (inactive). Further, the Potency result in [2], in assay [3], in assay [20], in assay [4], in assay [7] and in [12] was “inactive” throughout. Also, the Potency entry in [13], in assay [8], in assay [14], in assay [16], in assay [18] and in assay [9] was “inactive” each time. Besides, the Potency result in assay [10] and in [11] was “inactive” in each case. In assay [15], the max response is -3.38% and -0.384%.
For the molecule `O=[N+]([O-])c1cc(Cl)c(Cl)c(Cl)c1Cl`, the activity change, negative = cytotoxicity in assay [1] is -28% (inactive). Also, the Potency in [3] was 31.6 µM (active); in [4], 25.1 µM (active); in [11], 37.6 µM (active). The Potency result in [20], in assay [6], in assay [18], in assay [9] and in assay [10] was “inactive” throughout. Also, in [17], the max response was 0.233% (inactive).
With `CCCC(=O)OC(=O)CCC`, the Potency in [19] was > 92 µM (inactive). Besides, the activity change, negative = cytotoxicity in [1] is -12.9% (inactive). Besides, the Potency result in assay [2], in assay [3], in assay [20], in assay [4], in assay [5] and in assay [7] was “inactive” in each case. Also, the Potency entry in assay [12], in assay [13], in [8], in [16], in assay [18] and in [9] was “inactive” in each case. Moreover, the Potency result in assay [10] and in [11] was “inactive” throughout. The max response in [15] was 16.4% and -19.3%; in assay [17] it was -1.94% (inactive) and 0.492% (inactive).
On to `C1CCCNCC1`, for which, in assay [19], the Potency was > 92 µM (inactive). Further, in assay [1], the activity change, negative = cytotoxicity was -7.29% (inactive). The Potency entry in assay [2], in assay [3], in assay [20], in [5], in assay [6] and in [7] was “inactive” each time. The Potency result in [12], in assay [13], in assay [8], in assay [14], in assay [16] and in assay [18] was “inactive” each time. In addition, the Potency result in assay [10] and in [11] was “inactive” in each case. Moreover, the figures for the max response in [15] and in assay [17] were -9.69% and 1.16% (inactive), respectively.
For the molecule `COc1cc(-c2ccc(N=C=O)c(OC)c2)ccc1N=C=O`, the Potency in assay [19] was > 92 µM (inactive). In addition, the activity change, negative = cytotoxicity in assay [1] was 4.66% (inactive). Also, the Potency entry in assay [2], in assay [3], in [20], in [4], in [5] and in assay [6] was “inactive” in each case. Also, the Potency result in assay [7], in assay [12], in assay [13], in assay [8], in assay [14] and in assay [16] was “inactive” in each case. Besides, the Potency result in [18], in assay [10] and in assay [11] was “inactive” throughout. Also, the max response in assay [15] was -18.6%.
For `CC(=O)Nc1cccc(C)c1`, the Potency in [19] was > 92 µM (inactive). In addition, the activity change, negative = cytotoxicity in [1] is -6.73% (inactive). Also, the Potency entry in assay [2], in assay [20], in [4], in [7], in [12] and in assay [13] was “inactive” throughout. Besides, the Potency entry in assay [8], in [14], in assay [16], in assay [9], in [10] and in assay [11] was “inactive” each time. Besides, the max response in assay [15] is -8.8%; in assay [17], -0.307% (inactive).
In the case of `Cc1cccnc1`, the Potency in [19] is > 92 µM (inactive). Besides, the Potency entry in assay [2], in assay [3], in [20], in [4], in [5] and in assay [6] was “inactive” each time. The Potency entry in assay [7], in assay [12], in assay [13], in assay [8], in assay [14] and in assay [16] was “inactive” throughout. Also, the Potency result in assay [9], in [10] and in assay [11] was “inactive” each time. For the same molecule, the max response is 9.82% in assay [15] and -3.97% (inactive) in [17].
Regarding `Nc1ccc(-c2ccc(N)c(O)c2)cc1O`, in assay [1], the activity change, negative = cytotoxicity is -122% (active). In addition, the Potency entry in [20], in [4], in assay [8], in [9] and in assay [11] was “inactive” each time. Besides, the max response in [17] was -1.46% (inactive).
